PubChem BioAssay (EPA / NIEHS)
Active and inactive are the calls of the source. How the source made its calls: active means hit-call score of the fitted dose curve at least 0.9, where 1 is the maximum; inactive means score below 0.9.

Key:
[1] = read-out: Monokine induced gamma interferon (MIG), CXCL9 (gene 4283); experiment: BSK_hDFCGF_MIG: BioMAP Diversity Plus: hDFCGF Assay for Monokine induced gamma interferon (MIG) Biomarker Activity (AID 2283063); conditions: primary human foreskin fibroblasts; actives raise or lower the signal
How it was run: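 ELISA read-out of MIG from primary human dermal fibroblasts 24 h post-dosing. Gain or loss of signal fitted bidirectionally, DMSO as baseline.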

[2] = read-out: Matrix Metallopeptidase 1 (MMP1), MMP1 (gene 4312); experiment: BSK_hDFCGF_MMP1: BioMAP Diversity Plus: hDFCGF Assay for Matrix Metallopeptidase 1 (MMP1) Biomarker Activity (AID 2283064); conditions: primary human foreskin fibroblasts; actives raise or lower the signal
How it was run: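 hDFCGF primary fibroblasts (human foreskin); chemical added; 24 h; MMP1 by ELISA; bidirectional fit vs DMSO.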

[3] = read-out: Vascular cell adhesion molecule 1 (VCAM1), VCAM1 (gene 7412); experiment: BSK_hDFCGF_VCAM1: BioMAP Diversity Plus: hDFCGF Assay for Vascular cell adhesion molecule 1 (VCAM1) Biomarker Activity (AID 2283065); conditions: primary human foreskin fibroblasts; actives raise or lower the signal;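 on AC50: VCAM-1 protein level quantified by ELISA after 24 h chemical exposure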
How it was run: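 Primary human foreskin fibroblasts (hDFCGF system) were dosed with chemical and VCAM-1 was measured by ELISA 24 h later. Bidirectional curve fitting used DMSO as negative control and activity baseline.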

[4] = read-out: Plasminogen activator inhibitor-1 (PAI1), SERPINE1 (gene 5054); experiment: BSK_hDFCGF_PAI1: BioMAP Diversity Plus: hDFCGF Assay for Plasminogen activator inhibitor-1 (PAI1) Biomarker Activity (AID 2283066); conditions: primary human foreskin fibroblasts; actives raise or lower the signal
How it was run: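 Human foreskin fibroblasts in the hDFCGF system were dosed with compound for 24 h; PAI-1 was quantified by ELISA. Bidirectional curve fitting used DMSO as negative control and baseline.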

[5] = read-out: Intercellular Adhesion Molecule 1 (ICAM1), ICAM1 (gene 3383); experiment: BSK_KF3CT_ICAM1: BioMAP Diversity Plus: KF3CT Assay for Intercellular Adhesion Molecule 1 (ICAM1) Biomarker Activity (AID 2283067); conditions: primary human keratinocytes with fibroblasts; actives raise or lower the signal
How it was run: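 Human keratinocyte plus foreskin fibroblast primary co-culture was exposed to chemical for 24 h. ICAM-1 was then quantified by ELISA, and the data were fit bidirectionally against DMSO as the negative control and baseline.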

[6] = read-out: Interferon-gamma inducible Protein 10 (IP10), CXCL10 (gene 3627); experiment: BSK_KF3CT_IP10: BioMAP Diversity Plus: KF3CT Assay for Interferon-gamma inducible Protein 10 (IP10) Biomarker Activity (AID 2283068); conditions: primary human keratinocytes with fibroblasts; actives raise or lower the signal
How it was run: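 Human keratinocyte plus foreskin fibroblast primary co-culture exposed to test chemical for 24 h; IP-10 measured by ELISA. Concentration-response fitted bidirectionally against DMSO control as baseline.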

[7] = BSK_KF3CT_SRB: Viability Assessment in the BioMAP Diversity Plus: KF3CT Assay (AID 2283069); conditions: primary human keratinocytes with fibroblasts;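 further: total protein by sulforhodamine B staining as a cytotoxicity measure; read 24 h after compound addition; fitted for both signal gain and loss against DMSO baseline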
How it was run: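 Keratinocytes co-cultured with foreskin fibroblasts (human primary); chemical added, 24 h; fix 10% TCA, stain 0.1% SRB, A560. Bidirectional fit vs DMSO.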

[8] = read-out: Interleukin-1 alpha (IL1a), IL1A (gene 3552); experiment: BSK_KF3CT_IL1a: BioMAP Diversity Plus: KF3CT Assay for Interleukin-1 alpha (IL1a) Biomarker Activity (AID 2283070); conditions: primary human keratinocytes with fibroblasts; actives raise or lower the signal
How it was run: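 Chemicals were dosed onto co-cultured human keratinocytes and foreskin fibroblasts, IL-1a was quantified by ELISA at 24 h, and activity was fitted in both directions relative to DMSO controls.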

[9] = read-out: TIMP metallopeptidase inhibitor 2 (TIMP2), TIMP2 (gene 7077); experiment: BSK_KF3CT_TIMP2: BioMAP Diversity Plus: KF3CT Assay for TIMP metallopeptidase inhibitor 2 (TIMP2) Biomarker Activity (AID 2283071); conditions: primary human keratinocytes with fibroblasts; actives raise or lower the signal
How it was run: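 Human primary keratinocyte/foreskin fibroblast co-culture dosed with chemical and sampled at 24 h. TIMP-2 levels quantified by ELISA; bidirectional fitting against DMSO negative control as baseline.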

[10] = read-out: Transforming growth factor beta 1 (TGFb1), TGFB1 (gene 7040); experiment: BSK_KF3CT_TGFb1: BioMAP Diversity Plus: KF3CT Assay for Transforming growth factor beta 1 (TGFb1) Biomarker Activity (AID 2283072); conditions: primary human keratinocytes with fibroblasts; actives raise or lower the signal
How it was run: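 Human keratinocyte plus foreskin fibroblast primary co-culture, dosed with chemical for 24 h. TGF-b1 quantified by ELISA. Activity fitted bidirectionally against DMSO negative control as baseline.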

Measured: AC50

C1=CCCC=CCCC=CCC1
inactive: all assays above

NC(=O)NO
inactive: all assays above

O=C(CCCCCCCCc1cccnc1)N1CCC(C=C(c2ccccc2)c2ccccc2)CC1
active: [1] 11.5 µM | [2] 9.34 µM | [3] 8.47 µM | [4] 5.88 µM | [5] 16.6 µM | [6] 15.5 µM | [7] 14.7 µM | [8] 16.9 µM | [9] 10.8 µM | [10] 10.1 µM

Cn1c(=O)c2c(ncn2C)n(C)c1=O
inactive: all assays above

Cc1ccc(S(=O)(=O)O)cc1C
inactive: all assays above

CCCCCCCCCCCCc1ccccc1
inactive: all assays above

CCN(C(=O)c1cc(C)cc(OC[C@H](C)Nc2ccncc2)c1)C(C)C
inactive: all assays above

CC[C@H]1CC[C@H](NCc2cc3c(cc2OC)[C@H]2C[C@H]2C(=O)N3C)[C@H](c2ccccc2)N1
inactive: all assays above

CC(C)c1cccc(C(C)C)c1N1C(=O)c2ccc(O)cc2C1=O
inactive: [2] | [5]
active: [1] 31.9 µM | [3] 13.8 µM | [4] 22 µM | [6] 26 µM | [7] 29.1 µM | [8] 30.9 µM | [9] 29.2 µM | [10] 29.4 µM

COC(=O)c1c(Cl)c(Cl)c(C(=O)OC)c(Cl)c1Cl
inactive: all assays above

CC(C)CCCCCCOC(=O)c1ccc(C(=O)OCCCCCCC(C)C)c(C(=O)OCCCCCCC(C)C)c1
inactive: all assays above

CC(C)=CCC/C(C)=C\CO
not listed: [10]
inactive: all other assays above

Nc1nc2ncc(CNc3ccc(C(=O)N[C@@H](CCC(=O)O)C(=O)O)cc3)nc2c(=O)[nH]1
inactive: all assays above

Nc1ccc(Nc2ccccc2)cc1
active: [3] 5.54 µM
inactive: all other assays above

CC(=O)OC[C@H]1O[C@@](COC(C)=O)(O[C@H]2O[C@H](COC(C)=O)[C@@H](OC(C)=O)[C@H](OC(C)=O)[C@H]2OC(C)=O)[C@@H](OC(C)=O)[C@@H]1OC(C)=O
inactive: all assays above

CC(=O)OCCC(C)C
inactive: all assays above

CC[C@H]1OC(=O)[C@H](C)[C@@H](O[C@H]2C[C@@](C)(OC)[C@@H](O)[C@H](C)O2)[C@H](C)[C@@H](O[C@@H]2O[C@H](C)C[C@H](N(C)C)[C@H]2O)[C@](C)(O)C[C@@H](C)C(=O)[C@H](C)[C@@H](O)[C@]1(C)O
inactive: all assays above

CC(C)CCCCCCCOC(=O)CCCCC(=O)OCCCCCCCC(C)C
inactive: all assays above

O=C(O)c1cc(N=Nc2ccc(S(=O)(=O)Nc3ccccn3)cc2)ccc1O
inactive: all assays above

CC(=O)c1ccc2c(c1)[C@H](NC(=O)c1ccc(F)cc1)[C@@H](O)C(C)(C)O2
inactive: all assays above

Nc1cccc(N)c1
inactive: all assays above
